Assay results reported in ChEMBL document CHEMBL2218924, “A broad activity screen in support of a chemogenomic map for kinase signalling research and drug discovery” (Biochem J, 2013).

What follows are compounds tested against Insulin receptor-related protein (Homo sapiens) (UniProt P14616). Conditions: at 1 µM.
Insulin receptor-related protein (Homo sapiens), sequence (P14616 27-742 limits assumed): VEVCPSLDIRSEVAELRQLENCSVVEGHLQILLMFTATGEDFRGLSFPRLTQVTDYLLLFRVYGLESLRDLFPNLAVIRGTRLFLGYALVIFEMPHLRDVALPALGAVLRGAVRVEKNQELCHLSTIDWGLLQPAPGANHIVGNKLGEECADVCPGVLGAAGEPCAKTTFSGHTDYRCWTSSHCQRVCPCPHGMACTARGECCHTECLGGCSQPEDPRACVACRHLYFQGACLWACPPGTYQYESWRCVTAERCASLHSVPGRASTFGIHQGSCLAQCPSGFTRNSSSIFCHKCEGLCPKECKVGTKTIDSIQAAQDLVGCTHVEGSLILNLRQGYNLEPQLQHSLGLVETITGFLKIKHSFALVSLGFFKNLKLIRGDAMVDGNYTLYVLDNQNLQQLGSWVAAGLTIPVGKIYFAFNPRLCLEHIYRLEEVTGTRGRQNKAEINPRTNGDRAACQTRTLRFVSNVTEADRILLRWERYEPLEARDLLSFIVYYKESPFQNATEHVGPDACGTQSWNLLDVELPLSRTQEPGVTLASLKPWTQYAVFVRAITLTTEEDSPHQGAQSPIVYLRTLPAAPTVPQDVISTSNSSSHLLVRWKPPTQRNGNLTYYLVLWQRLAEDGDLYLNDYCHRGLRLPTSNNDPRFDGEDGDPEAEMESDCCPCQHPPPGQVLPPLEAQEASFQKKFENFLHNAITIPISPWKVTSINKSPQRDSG
Insulin receptor-related protein (Homo sapiens), sequence (P14616 747-1297 limits assumed): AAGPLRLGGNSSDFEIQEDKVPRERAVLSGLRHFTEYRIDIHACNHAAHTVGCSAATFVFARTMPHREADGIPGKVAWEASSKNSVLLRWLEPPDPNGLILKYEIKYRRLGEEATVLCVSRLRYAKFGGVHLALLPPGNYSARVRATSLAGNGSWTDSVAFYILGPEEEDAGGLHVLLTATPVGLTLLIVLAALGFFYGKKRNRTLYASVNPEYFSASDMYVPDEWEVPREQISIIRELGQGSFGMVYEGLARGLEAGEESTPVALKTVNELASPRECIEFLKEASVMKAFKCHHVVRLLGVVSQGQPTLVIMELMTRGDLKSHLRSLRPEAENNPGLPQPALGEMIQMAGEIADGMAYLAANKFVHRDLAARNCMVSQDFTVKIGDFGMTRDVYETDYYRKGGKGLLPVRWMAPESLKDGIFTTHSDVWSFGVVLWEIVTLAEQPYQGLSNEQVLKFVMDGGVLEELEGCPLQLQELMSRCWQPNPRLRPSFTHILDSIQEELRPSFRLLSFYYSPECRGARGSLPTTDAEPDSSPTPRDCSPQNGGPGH

| Compound | residual activity [%] |
| --- | --- |
| COc1cc2ncnc(Nc3ccc(OCc4ccccc4)cc3)c2cc1OC | 125 |
| O=c1[nH]c2ccccc2n1C1CCN(Cc2ccc(-c3nc4cc5[nH]cnc5cc4nc3-c3ccccc3)cc2)CC1 | 124 |
| CC(C)[C@H](CO)Nc1nc(Nc2cccc(Cl)c2)c2ncn(C(C)C)c2n1 | 83 |
| COc1cc(OC)c(/C=C2\C(=O)Nc3ccccc32)c(OC)c1 | 101 |
| O=C1Nc2ccc3ncsc3c2/C1=C/c1c[nH]cn1 | 119 |
| O=[N+]([O-])/C=C/c1ccc2c(c1)OCO2 | 106 |
| COc1ccc2c(c[n+](C)c3c4cc5c(cc4ccc23)OCO5)c1OC | 130 |
| COC(=O)[C@@]1(O)C[C@H]2O[C@]1(C)n1c3ccccc3c3c4c(c5c6ccccc6n2c5c31)C(=O)NC4 | 6 |
| CC(C)(C)c1cc(C=C(C#N)C#N)cc(Br)c1O | 105 |
| O=C1NC(=O)c2c1c1c3ccccc3n3c1c1c2c2ccccc2n1C1CCC3O1 | 74 |
| C[S+]([O-])c1ccc(-c2nc(-c3ccc(F)cc3)c(-c3ccncc3)[nH]2)cc1 (configuration not stated) | 109 |

What follows are compounds tested against Insulin receptor-related protein (Homo sapiens) (UniProt P14616). Conditions: at 10 µM.

| Compound | residual activity [%] |
| --- | --- |
| COc1cc2ncnc(Nc3ccc(OCc4ccccc4)cc3)c2cc1OC | 57 |
| O=c1[nH]c2ccccc2n1C1CCN(Cc2ccc(-c3nc4cc5[nH]cnc5cc4nc3-c3ccccc3)cc2)CC1 | 95 |
| CC(C)[C@H](CO)Nc1nc(Nc2cccc(Cl)c2)c2ncn(C(C)C)c2n1 | 3 |
| COc1cc(OC)c(/C=C2\C(=O)Nc3ccccc32)c(OC)c1 | 98 |
| O=C1Nc2ccc3ncsc3c2/C1=C/c1c[nH]cn1 | 36 |
| O=[N+]([O-])/C=C/c1ccc2c(c1)OCO2 | 82 |
| COc1ccc2c(c[n+](C)c3c4cc5c(cc4ccc23)OCO5)c1OC | 76 |
| COC(=O)[C@@]1(O)C[C@H]2O[C@]1(C)n1c3ccccc3c3c4c(c5c6ccccc6n2c5c31)C(=O)NC4 | 1 |
| CC(C)(C)c1cc(C=C(C#N)C#N)cc(Br)c1O | 102 |
| O=C1NC(=O)c2c1c1c3ccccc3n3c1c1c2c2ccccc2n1C1CCC3O1 | 63 |
| C[S+]([O-])c1ccc(-c2nc(-c3ccc(F)cc3)c(-c3ccncc3)[nH]2)cc1 (configuration not stated) | 56 |

Each compound was assayed against T1, Tyrosine-protein kinase ITK/TSK (Homo sapiens) (UniProt Q08881). Conditions: at 1 µM.
T1 sequence (whole entry): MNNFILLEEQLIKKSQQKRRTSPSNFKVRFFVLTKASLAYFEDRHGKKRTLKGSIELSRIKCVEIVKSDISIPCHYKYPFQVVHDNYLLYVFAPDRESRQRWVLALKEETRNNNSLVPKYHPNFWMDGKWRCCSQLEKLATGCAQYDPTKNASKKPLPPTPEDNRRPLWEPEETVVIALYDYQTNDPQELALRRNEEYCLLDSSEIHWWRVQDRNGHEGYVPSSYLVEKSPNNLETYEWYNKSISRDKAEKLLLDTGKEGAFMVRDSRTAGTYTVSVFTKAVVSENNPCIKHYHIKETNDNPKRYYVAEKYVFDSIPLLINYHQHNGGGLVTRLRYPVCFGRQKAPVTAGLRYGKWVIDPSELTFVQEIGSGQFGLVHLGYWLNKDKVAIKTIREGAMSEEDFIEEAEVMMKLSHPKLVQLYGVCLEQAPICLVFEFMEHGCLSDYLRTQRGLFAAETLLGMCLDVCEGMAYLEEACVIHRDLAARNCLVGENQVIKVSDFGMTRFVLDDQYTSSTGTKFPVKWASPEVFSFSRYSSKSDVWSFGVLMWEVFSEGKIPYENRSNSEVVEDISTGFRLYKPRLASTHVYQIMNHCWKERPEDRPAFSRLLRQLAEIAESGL

| Compound | residual activity [%] |
| --- | --- |
| COc1cc2ncnc(Nc3ccc(OCc4ccccc4)cc3)c2cc1OC | 107 |
| O=c1[nH]c2ccccc2n1C1CCN(Cc2ccc(-c3nc4cc5[nH]cnc5cc4nc3-c3ccccc3)cc2)CC1 | 99 |
| CC(C)[C@H](CO)Nc1nc(Nc2cccc(Cl)c2)c2ncn(C(C)C)c2n1 | 68 |
| c1cc(-c2cnn3cc(-c4ccc(OCCN5CCCCC5)cc4)cnc23)ccn1 | 54 |
| CCn1cnc2c(Nc3cccc(Cl)c3)nc(N[C@@H]3CCCC[C@@H]3N)nc21 | 89 |
| COc1cc(OC)c(/C=C2\C(=O)Nc3ccccc32)c(OC)c1 | 101 |
| O=C1Nc2ccc3ncsc3c2/C1=C/c1c[nH]cn1 | 67 |
| O=[N+]([O-])/C=C/c1ccc2c(c1)OCO2 | 105 |
| COc1ccc2c(c[n+](C)c3c4cc5c(cc4ccc23)OCO5)c1OC | 99 |
| COC(=O)[C@@]1(O)C[C@H]2O[C@]1(C)n1c3ccccc3c3c4c(c5c6ccccc6n2c5c31)C(=O)NC4 | 15 |
| CC(C)(C)c1cc(C=C(C#N)C#N)cc(Br)c1O | 105 |
| O=C1NC(=O)c2c1c1c3ccccc3n3c1c1c2c2ccccc2n1C1CCC3O1 | 88 |
| C[S+]([O-])c1ccc(-c2nc(-c3ccc(F)cc3)c(-c3ccncc3)[nH]2)cc1 (configuration not stated) | 100 |

Each compound was assayed against T1, Tyrosine-protein kinase ITK/TSK (Homo sapiens). Conditions: at 10 µM.

| Compound | residual activity [%] |
| --- | --- |
| COc1cc2ncnc(Nc3ccc(OCc4ccccc4)cc3)c2cc1OC | 99 |
| O=c1[nH]c2ccccc2n1C1CCN(Cc2ccc(-c3nc4cc5[nH]cnc5cc4nc3-c3ccccc3)cc2)CC1 | 95 |
| CC(C)[C@H](CO)Nc1nc(Nc2cccc(Cl)c2)c2ncn(C(C)C)c2n1 | 11 |
| c1cc(-c2cnn3cc(-c4ccc(OCCN5CCCCC5)cc4)cnc23)ccn1 | 9 |
| CCn1cnc2c(Nc3cccc(Cl)c3)nc(N[C@@H]3CCCC[C@@H]3N)nc21 | 39 |
| COc1cc(OC)c(/C=C2\C(=O)Nc3ccccc32)c(OC)c1 | 93 |
| O=C1Nc2ccc3ncsc3c2/C1=C/c1c[nH]cn1 | 21 |
| O=[N+]([O-])/C=C/c1ccc2c(c1)OCO2 | 100 |
| COc1ccc2c(c1)/C(=C/c1cnc[nH]1)C(=O)N2 | 42 |
| COc1ccc2c(c[n+](C)c3c4cc5c(cc4ccc23)OCO5)c1OC | 91 |
| COC(=O)[C@@]1(O)C[C@H]2O[C@]1(C)n1c3ccccc3c3c4c(c5c6ccccc6n2c5c31)C(=O)NC4 | 1 |
| CC(C)(C)c1cc(C=C(C#N)C#N)cc(Br)c1O | 104 |
| O=C1NC(=O)c2c1c1c3ccccc3n3c1c1c2c2ccccc2n1C1CCC3O1 | 70 |
| C[S+]([O-])c1ccc(-c2nc(-c3ccc(F)cc3)c(-c3ccncc3)[nH]2)cc1 (configuration not stated) | 104 |

The compounds below were run against Tyrosine-protein kinase JAK2 (Homo sapiens) (UniProt O60674). Conditions: at 1 µM.
Tyrosine-protein kinase JAK2 (Homo sapiens), sequence (O60674 whole entry): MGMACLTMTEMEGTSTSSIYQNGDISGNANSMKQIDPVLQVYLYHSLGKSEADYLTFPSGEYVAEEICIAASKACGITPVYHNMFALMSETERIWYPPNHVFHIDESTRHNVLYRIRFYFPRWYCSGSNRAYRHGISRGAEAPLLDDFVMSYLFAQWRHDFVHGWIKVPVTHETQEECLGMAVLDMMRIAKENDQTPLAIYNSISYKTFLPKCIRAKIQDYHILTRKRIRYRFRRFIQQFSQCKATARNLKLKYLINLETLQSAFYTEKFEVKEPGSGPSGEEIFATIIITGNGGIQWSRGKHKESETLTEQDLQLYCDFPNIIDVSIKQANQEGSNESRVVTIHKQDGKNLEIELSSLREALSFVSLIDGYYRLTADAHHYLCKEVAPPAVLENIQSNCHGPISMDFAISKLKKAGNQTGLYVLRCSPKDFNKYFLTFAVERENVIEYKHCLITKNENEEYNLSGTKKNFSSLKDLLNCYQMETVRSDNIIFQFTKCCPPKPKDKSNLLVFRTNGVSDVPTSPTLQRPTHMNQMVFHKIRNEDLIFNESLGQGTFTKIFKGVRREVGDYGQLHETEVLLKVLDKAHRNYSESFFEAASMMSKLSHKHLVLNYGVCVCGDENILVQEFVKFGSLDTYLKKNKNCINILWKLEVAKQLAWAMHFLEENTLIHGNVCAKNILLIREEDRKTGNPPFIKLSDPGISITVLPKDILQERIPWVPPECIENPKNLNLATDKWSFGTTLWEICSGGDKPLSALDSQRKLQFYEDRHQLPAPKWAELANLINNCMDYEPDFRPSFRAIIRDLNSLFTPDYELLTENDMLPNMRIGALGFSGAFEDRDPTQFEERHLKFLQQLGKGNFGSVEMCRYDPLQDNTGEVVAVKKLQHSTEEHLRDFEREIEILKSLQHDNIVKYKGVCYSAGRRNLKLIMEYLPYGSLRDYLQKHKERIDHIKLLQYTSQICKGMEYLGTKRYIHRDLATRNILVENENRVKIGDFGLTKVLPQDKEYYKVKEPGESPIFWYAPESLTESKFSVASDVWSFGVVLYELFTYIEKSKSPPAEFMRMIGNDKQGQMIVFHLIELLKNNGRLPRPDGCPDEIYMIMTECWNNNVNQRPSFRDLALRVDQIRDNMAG

| Compound | residual activity [%] |
| --- | --- |
| N/C(=N\[N+](=O)[O-])N/N=C\c1ccc(-c2cccc([N+](=O)[O-])c2)o1 | 86 |
| COc1cc2ncnc(Nc3ccc(OCc4ccccc4)cc3)c2cc1OC | 110 |
| O=c1[nH]c2ccccc2n1C1CCN(Cc2ccc(-c3nc4cc5[nH]cnc5cc4nc3-c3ccccc3)cc2)CC1 | 120 |
| O=C1c2ccccc2-c2nc3nnnn3nc21 | 111 |
| CCn1cnc2c(Nc3cccc(Cl)c3)nc(N[C@@H]3CCCC[C@@H]3N)nc21 | 116 |
| O=C1Nc2ccc3ncsc3c2/C1=C/c1c[nH]cn1 | 59 |
| O=[N+]([O-])/C=C/c1ccc2c(c1)OCO2 | 73 |
| COc1ccc2c(c[n+](C)c3c4cc5c(cc4ccc23)OCO5)c1OC | 80 |
| CCc1nc(-c2ccc(OC)cc2)[nH]c1-c1ccncc1 | 100 |
| COC(=O)[C@@]1(O)C[C@H]2O[C@]1(C)n1c3ccccc3c3c4c(c5c6ccccc6n2c5c31)C(=O)NC4 | 2 |
| CC(C)(C)c1cc(C=C(C#N)C#N)cc(Br)c1O | 110 |
| O=C1NC(=O)c2c1c1c3ccccc3n3c1c1c2c2ccccc2n1C1CCC3O1 | 86 |
| C[S+]([O-])c1ccc(-c2nc(-c3ccc(F)cc3)c(-c3ccncc3)[nH]2)cc1 (configuration not stated) | 112 |
